# The list is not random: actives were taken first. Their share in the collection is about 7.5%.
# KinaseGlo FLuc: counter-screen: inhibitors of Kinase-Glo firefly luciferase; Potency, µM (doses to about 38.3 µM), inactives show at the highest dose activity change, negative = inhibition, actives largely listed as inhibitors; Q27757; Kinase-Glo luciferase, ATP luminescence, 8 min; 0.28% of 200,000 active; AID 1379; also: % is scaled to controls: 0 for no effect and ±100 for the full control effect; nearly all actives have a fitted effect of over 60% in size
#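 Light output from Kinase-Glo luciferase with luciferin and 10 uM ATP in 50 mM imidazole pH 7.2, KCl, MgCl2, Tween 20, BSA; compound pin-delivered, 8-min ambient incubation, then luminescence read.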
# NPC1 prom act: activators of NPC1 promoter. Huh7 NPC1 promoter luciferase reporter, 24 h. Potency, µM (highest dose often 9.22 µM), inactives show top-dose activation, usual class: activators. 2.4% of 320,000 active; also: % of control where 0% means no effect; nearly all actives have a fitted effect of over 60% in size
#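 In 1536-well qHTS, Huh7 cells harboring an NPC1 promoter–luciferase construct received compound for 24 h; activation was quantified by luminescence following luciferase reagent addition.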
# Rab9 prom act: activators of Rab9 promoter. Huh7 Rab9 promoter-luciferase reporter, luminescence, 24 h. Potency, µM (series often up to 9.22 µM), inactives show at the top dose activation, negative = inhibition, most hits filed as activators. 2.8% of 320,000 active; also: % of control where 0% means no effect; nearly all actives have a fitted effect of over 60% in size
#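 Cells were plated at 1500 per well in reduced-serum medium with 10% FBS and left 2 h. Compound in DMSO was then added for 24 h at 37 °C. Reporter signal was read by luminescence after 10 min with luciferase detection reagent.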
# FLuc counter: firefly luciferase modulation, counter-screen for miR-21 project. Potency, µM (titrated, usually from 57.5 µM), inactives show top-dose activity change, negative = inhibition, usual class: inhibitors. 6.9% of 360,000 active. purified FLuc, Km substrates, luminescence inhibition;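 also: plate controls were vehicle for no effect and reference inhibitor for full effect; nearly all actives have a fitted effect of over 55% in size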
# Target sequence (P08659 whole entry, looked up): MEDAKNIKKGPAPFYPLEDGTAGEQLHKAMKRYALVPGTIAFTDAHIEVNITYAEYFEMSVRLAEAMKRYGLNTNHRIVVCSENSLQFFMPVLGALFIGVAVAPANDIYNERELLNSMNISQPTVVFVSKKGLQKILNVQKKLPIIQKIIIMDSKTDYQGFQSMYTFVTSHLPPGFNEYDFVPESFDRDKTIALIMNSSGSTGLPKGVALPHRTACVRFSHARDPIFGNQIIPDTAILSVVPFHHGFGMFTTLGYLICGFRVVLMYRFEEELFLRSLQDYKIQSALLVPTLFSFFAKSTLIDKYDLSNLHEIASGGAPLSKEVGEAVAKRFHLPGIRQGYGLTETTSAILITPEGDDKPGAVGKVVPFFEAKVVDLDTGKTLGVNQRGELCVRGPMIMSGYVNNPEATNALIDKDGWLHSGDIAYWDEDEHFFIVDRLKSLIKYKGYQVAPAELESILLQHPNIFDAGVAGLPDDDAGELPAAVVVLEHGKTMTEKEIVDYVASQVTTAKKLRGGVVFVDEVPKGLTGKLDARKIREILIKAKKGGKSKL
#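 Biochemical qHTS of compounds, final roughly 60 µM downward over six points, against 10 nM purified firefly luciferase using Km concentrations of substrates (10 uM D-luciferin, 10 uM ATP) in Tris acetate pH 7.5 buffer; luminescence output.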
# SMN2 splice enh: SMN2 splice variant enhancement. HEK293 SMN2-luciferase splicing reporter, luminescence, 30-36 h. Potency, µM (highest dose often 46.1 µM), for the others: at the top dose activity change, positive = activation, usual class: activators. 2.8% of 210,000 active. AID 1458; also: % of control where 0% means no effect; nearly all actives have a fitted effect of over 55% in size
#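 HEK293 cells carry an SMN2 minigene-luciferase reporter in which exon 7 inclusion puts luciferase in frame. Cells were seeded at 2000 cells/well, attached for 10-12 hours, then exposed to compounds for 30-36 hours at 37C before ONE-Glo luminescence.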
# ELG1 genotoxic: genotoxicity induction in ELG1-luciferase HEK293T cells; AID 504466; Potency, µM (top dose mostly 46 µM), without a hit: top-dose activity change, positive = activation, actives largely listed as activators; HEK293T ELG1-luciferase reporter, luminescence, 16 h; 1.3% of 330,000 active; also: % of control where 0% means no effect; nearly all actives have a fitted effect of over 60% in size
#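 Step 1: seed 2,000 HEK293T ELG1-luciferase cells per well. Step 2: add compound or DMSO, incubate 16 hr at 37 °C. Step 3: ONE-Glo, 30 min at room temperature, read luminescence.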
# Numbers without * were called inactive; ? = inconclusive; nt = no result given; [ ] = remark or other dose. Calls follow the shape of the dose curve; as a rule, active = well fitted curve in the direction sought with a large enough effect; inconclusive = small, poorly fitted or top-dose-only effect, or another doubt; inactive = no such curve, though single readings can be large; an effect the other way counts as inactive or inconclusive. Potency is read from the fitted curve at half-maximal effect.
SMILES,KinaseGlo FLuc,NPC1 prom act,Rab9 prom act,FLuc counter,SMN2 splice enh,ELG1 genotoxic
CN(C)/C=N/c1cnc(C(=O)c2ccc(Cl)cc2)n1C,0%,1.8µM*,1.8µM*,11µM*,11µM*,6.3µM*
CCOC(=O)C1CCN(C(=O)CC(C)c2ccccc2)CC1 (centres undefined),2%,nt,nt,7%,0%,nt
CCCS(=O)(=O)NCc1cn2c(C)csc2n1,1%,?,?,?,11µM*,12µM*
O=C(Nc1ccccc1)c1ccc(-c2ccc(F)cc2)s1,-5%,?,?,?,?,7.3µM*
O=C(NCCc1nc2ccccc2[nH]1)c1cc([N+](=O)[O-])cc([N+](=O)[O-])c1,-1%,3%,17%,-3%,-2%,-2%
CCCOC(=O)c1c(-c2ccccc2)c(-c2ccccc2)nn(C)c1=O,nt,nt,nt,-20%,-3%,nt
Cc1ccc(S(=O)(=O)Nc2cccc(C(=O)NCCN3CCOCC3)c2)cc1F,nt,1%,-5%,1%,nt,-2%
c1ccc2nc(-c3ccc(-n4ccnc4)cc3)ccc2c1,nt,1µM*,0.63µM*,3.4µM*,nt,2.6µM*
O=C(Cn1c(=O)oc2ccccc21)N1CCCC1,nt,-5%,-4%,-2%,nt,-1%
CCOC(=O)c1c(C)nc2c3ccccc3ccn12,-14%,18%,2.2µM*,3.8µM*,13µM*,4.1µM*
Cc1c(N=Cc2ccc(-c3ccc(Cl)cc3)o2)c(=O)n(-c2ccccc2)n1C,-7%,-4%,4%,9.5µM*,-34%,6%
CCOc1ncccc1C(=O)OCC(=O)c1cc(C)n(Cc2ccco2)c1C,-15%,0.35µM*,0.5µM*,0.85µM*,13%,6.5µM*
COCCn1c(C)cc(C(=O)CSc2cc(C)c3ccc(OC)cc3n2)c1C,nt,7%,19%,3µM*,nt,2%
Fc1ccccc1CSc1ccc(-c2ccco2)nn1,-3%,2.2µM*,1.6µM*,6µM*,18µM*,?
COCCCNc1ncnc2sc3c(c12)CCC(C)C3 (centres undefined),-4%,-2%,0%,?,-22%,-1%
CC(C)N1CCc2nc(SCC(=O)Nc3cccc(F)c3)[nH]c(=O)c2C1,nt,nt,nt,-1%,nt,nt
COc1cc(C(=O)Nc2ccc(S(=O)(=O)Nc3nccc(C)n3)cc2)c([N+](=O)[O-])cc1OC,nt,-3%,3%,1%,nt,0%
CCCCOC(=O)Nc1ccc(S(=O)(=O)Nn2cnnc2)cc1,1%,-2%,-3%,-8%,4%,0%
CC(=O)c1c(C)[nH]c(C(=O)Nc2ccc(C)cn2)c1C,-14%,0.71µM*,0.25µM*,0.43µM*,0.79µM*,?
Cc1ccc(NC(=O)c2cc(-c3ccc(F)cc3)on2)cc1C,1%,2%,3%,0%,-1%,15%
O=C(Nc1cccnc1)c1ccc2ccccc2c1O,nt,2.5µM*,2µM*,2.1µM*,nt,?
CC(C)(O)C#Cc1ccc(C(=O)Nc2ccc3c(c2)OCO3)s1,nt,2.8µM*,?,8.5µM*,nt,?
CCCCCC(=O)Nc1ccc(-c2csc(C)n2)cc1,-3%,20%,?,15µM*,?,3%
CCOC(=O)c1cc(-c2ccc(F)cc2)n(CCC(=O)Nc2cc(OC)cc(OC)c2)c1C,nt,nt,nt,-7%,nt,nt
COc1ccc([C@@H]2CC(=O)c3c(O)cc(O)cc3O2)cc1O,0%,?,?,15µM*,7%[20.6 µM],?
SMILES,KinaseGlo FLuc,NPC1 prom act,Rab9 prom act,FLuc counter,SMN2 splice enh,ELG1 genotoxic
O=c1oc2ccccc2nc1/C=C(O)/C=C\c1ccccc1,-1%,10%,0%,-17%,5%,-6%
Cc1cc(/C=C(\C#N)C(=O)NCc2ccco2)c(C)n1C1CCCC1,-4%,?,?,6µM*,-1%,?
N#Cc1c(N)nc2c(c1-c1ccc3c(c1)OCO3)CCc1ccccc1-2,-4%,-2%,-7%,2%,?,12%
COc1cc(/C=C/C(=O)OCC(=O)NCc2ccco2)ccc1O,nt,-2%,-7%,2%,nt,3%
CC(C)OCCCn1c(=O)c2ccccc2n2c(-c3ccc(F)cc3)nnc12,nt,nt,nt,-6%,nt,nt
O=C(Nc1ccc2c(c1)nc1n2CCOC1)c1ccco1,-15%,1.3µM*,4µM*,13µM*,?,?
CN(C(=O)c1cc2nc(-c3ccc4c(c3)OCO4)cc(C(F)(F)F)n2n1)c1ccc(OC(F)(F)F)cc1,nt,nt,nt,-1%,-6%,nt
Cc1ccccc1-c1ccc(C=Nc2c(C)n(C)n(-c3ccccc3)c2=O)o1,-10%,2%,2%,4.8µM*,-34%,3%
CO/N=C(/CN1CCCCC1)c1ccc(Cl)cc1,nt,0%,-2%,0%,nt,-3%
O=C(NCc1ccc(F)cc1)c1cc(-c2ccco2)on1,3%,2%,14%,1%,20µM*,1%
Cn1c(SCc2ccc(F)cc2)nnc1-c1cccs1,-5%,2.2µM*,4µM*,19µM*,?,?
COc1ccc2c(CC(=O)Nc3nc(C)cs3)coc2c1,-4%,10%,?,24µM*,-3%,-3%
Cc1cccc(NC(=O)CSCC(=O)NCc2ccco2)c1,nt,1%,7%,0%,nt,3%
O=C(O)CNc1ncccc1[N+](=O)[O-],-1%,2%,2%,0%,3%,0%
CCn1c(=O)c2cc(C(=O)Nc3cccc(C(F)(F)F)c3)sc2c2ccccc21,nt,nt,nt,0%,-13%,nt
CC(C)OC(=O)CN1C(=O)S/C(=C/c2ccc(N3CCCCC3)o2)C1=O,-6%,1%,-3%,21µM*,-10%,28%
COc1ccc(-c2cc(C(F)(F)F)nc(SCC(=O)NCC(C)C)n2)cc1OC,nt,nt,nt,3%,11%,nt
O=C(Nc1ccc(Cl)cc1)C(Cl)C(=O)c1ccccc1 (centres undefined),nt,2%,17%,15µM*,nt,?
Cc1nn(C)c(C)c1/C=N/NC(=O)c1csc2ccccc12,3%,-2%,26%,17µM*,-3%,15%
O=C(N/N=C/c1ccccc1C(=O)O)c1cc(-c2ccc3c4c(cccc24)CC3)n[nH]1,-1%,-6%,-8%,15µM*,5%,-1%
CCc1ccc(-c2csc(NC(=O)C3CCCO3)c2C(=O)OC(C)C)cc1 (centres undefined),-1%,-1%,0%,2%,-30%,-7%

# Bioassay records (PubChem)
